The record followed here is PubChem BioAssay (Tox21).

Records with an inconclusive call do not appear. Unmarked numbers belong to inactive results. The source made the active and inactive calls. Unless noted, calls follow the shape of the dose curve; as a rule, active = well fitted curve in the direction sought with a large enough effect in the repeat runs; inconclusive = weak or mixed curves; inactive = no such curve, though single readings can be large; an effect the other way counts as inactive or inconclusive.

Assay [1] can be described thus: qHTS assay to identify aromatase inhibitors - cell viability counter screen (AID 743084;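 also: cells stimulated with testosterone during compound exposure; nearly all actives have a fitted effect of over 55% in size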). (Quantitative high-throughput screening tests each substance at several concentrations.)
In assay [2] the target is Aryl hydrocarbon receptor (Homo sapiens) (UniProt P35869). Put plainly: qHTS assay to identify small molecule that activate the aryl hydrocarbon receptor (AhR) signaling pathway (AID 743085).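 Also: HG2L7.5c1 human HepG2 liver cells with stably integrated DRE-driven firefly reporter; series mostly up to about 70 µM; nearly all actives have a fitted effect of over 15% in size.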 The procedure, abridged:
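Cell line HG2L7.5c1 (human hepatoma, 20× DRE-luc). Plated, 5 h 37C, compound/DMSO added, 24 h 37C. CellTiter-Fluor 30 min 37C → fluorescence; then ONE-Glo 30 min RT → luminescence.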

The target in assay [3] is Peroxisome proliferator-activated receptor gamma (Homo sapiens) (UniProt P37231). Put plainly: qHTS assay to identify small molecule agonists of the peroxisome proliferator-activated receptor gamma (PPARg) signaling pathway (AID 743094; active = well fitted activation curve with a large enough effect in the signal ratio in the repeat runs, not every such curve was filed as active; the % refers to the signal ratio). In outline:
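Agonism was assessed in a beta-lactamase reporter system, HEK293H cells with a stably integrated UAS-bla construct under PPARg control; the 17 h treatment at 37C preceded a 1 h room-temperature FRET substrate read.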

Assay [4] can be described thus: qHTS assay to identify small molecule antagonists of the peroxisome proliferator-activated receptor gamma (PPARg) signaling pathway - cell viability counter screen (AID 743194). Also: nearly all actives have a fitted effect of over 55% in size. The procedure, abridged: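 PPARg-UAS-bla HEK293H cells were plated, rested 5 h at 37 C, then treated with compounds plus rosiglitazone (50 nM final) for 17 h at 37 C; viability was then read by CellTiter-Glo luminescence after 30 min at room temperature.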

Assay [5] in a line: qHTS assay for small molecule agonists of the antioxidant response element (ARE) signaling pathway (AID 743202; active = well fitted activation curve with a large enough effect in the signal ratio in the repeat runs, not every such curve was filed as active; the % refers to the signal ratio). The procedure, abridged:
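Following a 16 h, 37 C exposure of reporter HepG2 cells (ARE-driven beta-lactamase, 2,000 cells/well) to compounds, FRET substrate was applied for 2 h at room temperature and fluorescence intensity recorded.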

Assay [6] is described as follows: qHTS assay for small molecule agonists of the antioxidant response element (ARE) signaling pathway - cell viability counter screen (AID 743203; calls by dose curve; also: nearly all actives have a fitted effect of over 55% in size). The procedure, abridged:
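ATP content via CellTiter-Glo luminescence served as the viability measure. Cells: ARE-bla HepG2, 2,000 per well. Exposure: 16 hrs, 37C/5% CO2.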

Assay [7] is described as follows: qHTS assay for small molecule activators of the heat shock response signaling pathway (AID 743210; active = well fitted activation curve with a large enough effect in the signal ratio in the repeat runs, with a control signal flat, not every such curve was filed as active; the % refers to the signal ratio; also: series mostly up to about 63 µM). In outline:
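Heat shock element–beta-lactamase HeLa reporter cells; qHTS with compounds for 5 h at 37 C; detection by FRET substrate fluorescence after 2.5 h at RT.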

A short description of assay [8]: qHTS assay to identify small molecule agonists of the peroxisome proliferator-activated receptor delta (PPARd) signaling pathway - cell viability counter screen (AID 743211). Also: nearly all actives have a fitted effect of over 55% in size. In outline: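 HEK293H PPARd-bla, 3000 cells/well; 5 h preincubation 37C/5% CO2; cpd in DMSO, 17 h 37C; B/G FRET substrate 2 h RT; CellTiter-Glo 30 min RT, luminescence.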
In assay [9] the target is Peroxisome proliferator-activated receptor delta (Homo sapiens) (UniProt Q03181). Briefly: qHTS assay to identify small molecule agonists of the peroxisome proliferator-activated receptor delta (PPARd) signaling pathway (AID 743212; calls by dose curve). In outline:
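Beta-lactamase reporter read by fluorescence (LiveBLAzer B/G FRET, 2 h, room temperature). Test agents, in DMSO, incubated at 37 C with PPARd-bla HEK293H cells.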

Assay [10] in a line: qHTS assay to identify small molecule antagonists of the peroxisome proliferator-activated receptor delta (PPARd) signaling pathway - cell viability counter screen (AID 743213). Also: nearly all actives have a fitted effect of over 50% in size. The procedure, abridged:
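In this counter screen, HEK293H cells carrying a UAS-beta-lactamase reporter are co-treated with test compounds and 300 nM L165041 (final) for 17 h at 37 C; cell viability is quantified by CellTiter-Glo luminescence.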

Assay [11] deals with Peroxisome proliferator-activated receptor delta (Homo sapiens) (UniProt Q03181). Put plainly: qHTS assay to identify small molecule antagonists of the peroxisome proliferator-activated receptor delta (PPARd) signaling pathway (AID 743215; active = well fitted inhibition curve with a large enough effect in the signal ratio in the repeat runs, not every such curve was filed as active; the % refers to the signal ratio;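 also: cells stimulated with agonist L165041 at 300 nM final during compound exposure; series mostly up to about 62 µM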). The procedure, abridged: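 Here, a reporter line (HEK293H, beta-lactamase under a UAS) measures PPARd signaling. Compounds are tested against agonist L165041 at 300 nM final concentration over 17 h at 37 C, with fluorescence read after substrate.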
Peroxisome proliferator-activated receptor delta (Homo sapiens), sequence (Q03181 whole entry, looked up): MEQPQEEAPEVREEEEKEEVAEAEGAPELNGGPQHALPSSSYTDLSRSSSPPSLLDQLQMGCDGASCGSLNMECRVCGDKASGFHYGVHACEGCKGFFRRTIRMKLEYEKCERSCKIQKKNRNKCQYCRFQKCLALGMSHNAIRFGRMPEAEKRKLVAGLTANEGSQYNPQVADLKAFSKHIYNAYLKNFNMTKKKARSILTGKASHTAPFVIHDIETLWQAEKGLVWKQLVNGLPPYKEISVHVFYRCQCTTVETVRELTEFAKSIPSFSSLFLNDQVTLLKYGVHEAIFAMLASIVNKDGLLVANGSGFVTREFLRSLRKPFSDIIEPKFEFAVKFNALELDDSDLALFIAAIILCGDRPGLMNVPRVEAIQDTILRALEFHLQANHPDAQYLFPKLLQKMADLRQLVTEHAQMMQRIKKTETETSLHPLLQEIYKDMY

Assay [12] is described as follows: qHTS assay to identify small molecule agonists of the farnesoid-X-receptor (FXR) signaling pathway - cell viability counter screen (AID 743218). Also: nearly all actives have a fitted effect of over 45% in size. In outline:
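Quantitative HTS counter screen measuring ATP-based viability via CellTiter-Glo luminescence in HEK 293T cells carrying a UAS-driven beta-lactamase reporter, after 16 h compound exposure at 37 C.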

Assay [13] in a line: qHTS assay to identify small molecule antagonists of the farnesoid-X-receptor (FXR) signaling pathway - cell viability counter screen (AID 743221; active = well fitted cell-killing curve with a large enough effect in the repeat runs, not every such curve was filed as active; also: nearly all actives have a fitted effect of over 50% in size). In outline: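 Luminescence from CellTiter-Glo measures cytotoxicity in GeneBLAzer FXR-UAS-bla HEK 293T cells. Cells were exposed to compounds with 50 uM chenodeoxycholic acid (final) for 16 h at 37 C, in wells also used for the reporter readout.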

Assay [14] has as its target Vitamin D3 receptor (Homo sapiens) (UniProt P11473). Briefly: qHTS assay to identify small molecule agonists of the vitamin D receptor (VDR) signaling pathway (AID 743222; calls by dose curve). The procedure, abridged: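 Tox21 cell reporter format: VDR-bla line, 16 h compound exposure in 5% CO2 at 37C, then fluorescence intensity after 2 h with LiveBLAzer B/G FRET substrate.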
The target is the same in assay [15]. Briefly: qHTS assay to identify small molecule antagonists of the vitamin D receptor (VDR) signaling pathway (AID 743223; active = well fitted inhibition curve with a large enough effect in the signal ratio in the repeat runs, not every such curve was filed as active; the % refers to the signal ratio). The procedure, abridged:
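Antagonist mode uses 1alpha,25-dihydroxyvitamin D3 at 3 nM final as stimulus. VDR-bla cells receive compounds in DMSO, incubate 16 h at 37C, then a beta-lactamase FRET substrate for 2 h at room temperature before fluorescence measurement.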

A short description of assay [16]: qHTS assay to identify small molecule that activate the aryl hydrocarbon receptor (AhR) signaling pathway - cell viability counter screen (AID 743086). Also: nearly all actives have a fitted effect of over 45% in size. Also: potency is read from the fitted curve at half-maximal effect.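 As to viability change, negative = cytotoxic: HepG2 liver cells carrying the AhR DRE luciferase reporter; series mostly up to about 70 µM.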 In outline: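 HepG2-AhR-luc (HG2L7.5c1) cells, 4000/well, were preincubated 5 h at 37C, exposed to compound in qHTS format for 24 hr at 37C, then given CellTiter-Fluor for 30 min; viability was read as fluorescence in the reporter wells.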

Assay [17] has as its target Peroxisome proliferator-activated receptor gamma (Homo sapiens) (UniProt P37231). Briefly: qHTS assay to identify small molecule antagonists of the peroxisome proliferator-activated receptor gamma (PPARg) signaling pathway (AID 743191; calls by dose curve; also: series mostly up to about 63 µM; nearly all actives have a fitted effect of over 30% in size). In outline: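 GeneBLAzer PPARg UAS-bla HEK293H cells carrying a UAS-driven beta-lactamase reporter were plated at 3000 cells/well, preincubated 5 h at 37C, then given compound for 17 h at 37C; LiveBLAzer B/G FRET substrate was read after 1 h at room temperature.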

A short description of assay [18]: qHTS assay for small molecule activators of the heat shock response signaling pathway - cell viability counter screen (AID 743209). Also: nearly all actives have a fitted effect of over 50% in size. In outline: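 Compounds dissolved in DMSO were added to overnight-plated HSE-bla HeLa cells and left 5 h at 37 C. Cell viability was quantified by luminescence using CellTiter-Glo.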
Assay [19] concerns the target Bile acid receptor (Homo sapiens) (UniProt Q96RI1). Briefly: qHTS assay to identify small molecule antagonists of the farnesoid-X-receptor (FXR) signaling pathway (AID 743217; active = well fitted inhibition curve with a large enough effect in the signal ratio in the repeat runs, not every such curve was filed as active; the % refers to the signal ratio). The procedure, abridged: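 Test compounds are pin-transferred onto FXR-bla HEK 293T cells, then chenodeoxycholic acid is added at 50 uM final. After 16 h at 37 °C, LiveBLAzer B/G substrate is applied for 2 h at room temperature and fluorescence read.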

Assay [20] shares this target. Briefly: qHTS assay to identify small molecule agonists of the farnesoid-X-receptor (FXR) signaling pathway (AID 743220; active = well fitted activation curve with a large enough effect in the signal ratio in the repeat runs, not every such curve was filed as active; the % refers to the signal ratio). The procedure, abridged: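 FXR-UAS-bla HEK 293T cells carrying a UAS-driven beta-lactamase reporter were plated for 5 h at 37C/5% CO2, then exposed to DMSO-dissolved Tox21 10K compounds for 16 h at 37C. A LiveBLAzer B/G FRET substrate was loaded for 2 h at room temperature before fluorescence reading.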
% is scaled to controls: 0 for no effect and ±100 for the full control effect.

Vitamin D3 receptor (Homo sapiens), sequence (P11473 whole entry, looked up): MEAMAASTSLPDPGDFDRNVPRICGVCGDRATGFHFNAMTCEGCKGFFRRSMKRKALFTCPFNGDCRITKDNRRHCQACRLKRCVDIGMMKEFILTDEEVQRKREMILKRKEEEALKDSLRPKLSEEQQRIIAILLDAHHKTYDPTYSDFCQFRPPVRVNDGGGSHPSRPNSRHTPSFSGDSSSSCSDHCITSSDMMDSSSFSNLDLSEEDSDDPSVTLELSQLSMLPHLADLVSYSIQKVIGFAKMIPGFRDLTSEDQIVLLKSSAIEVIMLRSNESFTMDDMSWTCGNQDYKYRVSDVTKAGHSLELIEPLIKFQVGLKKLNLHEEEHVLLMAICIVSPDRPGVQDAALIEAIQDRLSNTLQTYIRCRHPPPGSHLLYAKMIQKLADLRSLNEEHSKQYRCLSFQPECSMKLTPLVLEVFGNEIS
Aryl hydrocarbon receptor (Homo sapiens), sequence (P35869 whole entry, looked up): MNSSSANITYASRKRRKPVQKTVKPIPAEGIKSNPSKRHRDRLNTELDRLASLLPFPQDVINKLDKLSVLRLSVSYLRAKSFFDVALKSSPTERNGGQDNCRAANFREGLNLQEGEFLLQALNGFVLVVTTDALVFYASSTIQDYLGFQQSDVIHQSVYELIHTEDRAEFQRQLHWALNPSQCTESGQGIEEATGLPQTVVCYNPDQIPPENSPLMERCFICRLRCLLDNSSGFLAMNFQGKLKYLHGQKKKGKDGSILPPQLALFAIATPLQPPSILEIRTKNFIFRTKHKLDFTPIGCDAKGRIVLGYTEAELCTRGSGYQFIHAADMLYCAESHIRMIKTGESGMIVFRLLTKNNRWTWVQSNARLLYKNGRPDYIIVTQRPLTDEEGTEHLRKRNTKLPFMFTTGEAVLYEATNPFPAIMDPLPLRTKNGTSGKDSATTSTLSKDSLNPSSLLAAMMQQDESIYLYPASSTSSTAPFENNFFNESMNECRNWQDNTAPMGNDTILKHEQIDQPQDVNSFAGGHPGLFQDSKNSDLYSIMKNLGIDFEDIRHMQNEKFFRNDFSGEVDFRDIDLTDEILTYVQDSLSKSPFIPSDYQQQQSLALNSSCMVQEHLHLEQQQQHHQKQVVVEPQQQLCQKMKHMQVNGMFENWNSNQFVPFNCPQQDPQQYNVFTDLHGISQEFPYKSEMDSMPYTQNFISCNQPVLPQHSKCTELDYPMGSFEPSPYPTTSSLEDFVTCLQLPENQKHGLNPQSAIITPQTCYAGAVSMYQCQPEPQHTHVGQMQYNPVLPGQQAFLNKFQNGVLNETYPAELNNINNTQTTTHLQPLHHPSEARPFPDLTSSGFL
Bile acid receptor (Homo sapiens), sequence (Q96RI1 whole entry, looked up): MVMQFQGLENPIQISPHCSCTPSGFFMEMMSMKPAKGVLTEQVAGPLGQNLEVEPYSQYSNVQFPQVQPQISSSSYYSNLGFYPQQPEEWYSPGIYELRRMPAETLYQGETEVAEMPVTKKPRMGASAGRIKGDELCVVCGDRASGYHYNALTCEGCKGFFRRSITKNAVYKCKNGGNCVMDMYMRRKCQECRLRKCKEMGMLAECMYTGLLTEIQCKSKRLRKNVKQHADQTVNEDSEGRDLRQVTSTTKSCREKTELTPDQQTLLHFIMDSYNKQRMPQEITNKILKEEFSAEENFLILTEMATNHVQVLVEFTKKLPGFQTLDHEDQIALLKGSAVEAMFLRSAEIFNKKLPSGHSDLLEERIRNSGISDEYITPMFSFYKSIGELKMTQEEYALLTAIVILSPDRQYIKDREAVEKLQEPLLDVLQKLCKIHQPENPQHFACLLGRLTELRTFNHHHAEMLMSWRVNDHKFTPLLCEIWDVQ
Peroxisome proliferator-activated receptor gamma (Homo sapiens), sequence (P37231 whole entry, looked up): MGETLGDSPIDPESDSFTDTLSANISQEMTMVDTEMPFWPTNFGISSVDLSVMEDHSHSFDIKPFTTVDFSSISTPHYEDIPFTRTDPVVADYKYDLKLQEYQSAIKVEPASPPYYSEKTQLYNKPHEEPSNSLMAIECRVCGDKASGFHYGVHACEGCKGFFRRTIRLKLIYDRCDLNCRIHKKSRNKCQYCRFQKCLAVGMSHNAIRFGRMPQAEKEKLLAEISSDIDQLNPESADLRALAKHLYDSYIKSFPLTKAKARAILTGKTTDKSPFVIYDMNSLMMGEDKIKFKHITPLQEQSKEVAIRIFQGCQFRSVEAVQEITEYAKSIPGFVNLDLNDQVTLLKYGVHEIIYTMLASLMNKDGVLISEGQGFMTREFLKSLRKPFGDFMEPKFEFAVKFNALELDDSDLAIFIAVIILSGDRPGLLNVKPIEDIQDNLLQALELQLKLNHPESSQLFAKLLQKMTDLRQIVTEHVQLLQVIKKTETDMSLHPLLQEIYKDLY

Take `O=C1c2cccc3c2[C@H](CCC3)CN1[C@@H]1CN2CCC1CC2`: the Potency entry in assay [1], in assay [2], in [5] and in assay [12] was “inactive” each time. The call in assay [3], in assay [4], in assay [6], in [7], in [8] and in [9] was inactive. Moreover, the result in assay [10], in assay [11], in [13], in assay [14] and in assay [15] was inactive.

Take `CC(C)(C)OC(=O)c1ccc(O)cc1`: the Potency entry in [1], in [16], in [17], in assay [19], in assay [12] and in [20] was “inactive” in each case. The compound was called inactive in assay [3], in assay [4], in assay [6], in assay [18], in [7] and in assay [8]. Besides, the outcome in assay [9], in assay [11], in assay [13] and in assay [14] was inactive.

Turning to `CCCCNc1ccc(C(=O)OCCN(C)C)cc1`, the Potency entry in [1], in assay [2] and in assay [16] was “inactive” throughout. In addition, the compound was classed as inactive in assay [4], in [6], in [7], in [8], in [9] and in [10]. Moreover, the compound was classed as inactive in assay [11], in assay [13], in assay [14] and in assay [15].

Consider `O=C(/N=N/C(=O)OCc1ccccc1)OCc1ccccc1`, for which the Potency entry in [1], in [16], in [5] and in [12] was “inactive” in each case. In addition, the outcome in assay [3], in [4], in assay [6], in assay [18], in [8] and in assay [10] was inactive. In addition, the compound was classed as inactive in assay [11], in assay [13] and in [14].

As for `CO[C@@H]1[C@@H](OC(N)=O)[C@@H](O)[C@H](Oc2ccc3c(O)c(NC(=O)c4ccc(O)c(CC=C(C)C)c4)c(=O)oc3c2C)OC1(C)C`, the Potency entry in [1], in [2], in assay [16], in assay [5], in assay [19] and in assay [12] was “inactive” in each case. The Potency result in assay [20] was “inactive”. Also, the result in [4], in [6], in assay [18], in [8], in assay [9] and in assay [10] was inactive. Besides, the compound was called inactive in assay [11], in [13], in assay [14] and in assay [15].

Take `CN1CCN(CC(=O)N2c3ccccc3C(=O)Nc3cccnc32)CC1`: the Potency entry in assay [2] and in assay [16] was “inactive” in each case. In addition, in assay [3], the compound was classed as inactive. In addition, the ratio activity, negative = inhibition was 0.895% [at 5.95 µM] in [17] and 1.31% [at 6.26 µM] in assay [11]. Moreover, the activity change, negative = cytotoxicity was 4.99% [at 5.95 µM] in assay [4], -5.11% [at 5.95 µM] in [8] and -5.73% [at 5.95 µM] in assay [13]. For the same compound, the viability change, negative = cytotoxic in assay [6] was 1.72% [at 8.36 µM]; in assay [10], 18.4% [at 6.26 µM]; in [12], 9.72% [at 5.95 µM]. Also, in assay [7], the activation is -0.267% [at 5.95 µM]. For the same compound, the activity change, negative = inhibition in assay [15] was -1.37% [at 6.95 µM].

Consider `CC(C)(C)c1nnc(NS(=O)(=O)c2ccc(N)cc2)s1`, for which the result in [4], in assay [6], in [18], in assay [7], in [8] and in assay [10] was inactive. The call in assay [11], in assay [13] and in assay [14] was inactive. Further, the Potency result in assay [5] and in [12] was “inactive” in each case.

On to `COc1cc2c(cc1OC)C(=O)CC2`, for which the Potency result in assay [17], in assay [5] and in [12] was “inactive” each time. Further, the compound was classed as inactive in [4], in [6], in assay [7], in [8], in assay [9] and in [10]. Moreover, the outcome in assay [11], in [13], in [14] and in assay [15] was inactive.

With `O=C(CCN1CCN(CCO)CC1)N1c2ccccc2Sc2ccc(C(F)(F)F)cc21`, the Potency entry in assay [2] and in [17] was “inactive” throughout. Besides, the Potency in assay [16] is 21.1 µM (active). The result in [3], in assay [4], in assay [6], in assay [18], in [8] and in assay [9] was inactive. The result in assay [10], in assay [11], in assay [13], in assay [14] and in [15] was inactive.

Take `CC(C)C[C@H](NC(=O)CNC(=O)[C@H](Cc1ccc(O)cc1)NC(=O)[C@H](CO)NC(=O)[C@H](Cc1c[nH]c2ccccc12)NC(=O)[C@H](Cc1cnc[nH]1)NC(=O)[C@@H]1CCC(=O)N1)C(=O)N[C@@H](CCCN=C(N)N)C(=O)N1CCC[C@H]1C(=O)NCC(N)=O` (stereo in doubt): the Potency entry in assay [16], in assay [5] and in assay [19] was “inactive” each time. In addition, the compound was classed as inactive in assay [6], in assay [8], in assay [10], in assay [13] and in assay [15].
